In PubChem BioAssay (NCI):
About 83,000 compounds went through this panel and 20% of them were active in at least one assay; those are over-represented in the sample as a whole.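 How to read the values: 0–100, growth inhibition (40 = 60% inhibited); 0, no net growth; -100 to 0, cell death (-40 = 40% of starting cells died; -100 = all dead).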 Unmarked numbers belong to inactive results. Calls of active or inactive are those of the source. How the source made its calls: active means growth percent below 10; inactive means the rest.

test system: MALME-3M melanoma; test: NCI-60 one-dose screen, 48 h (100 = growth as untreated, 0 = no growth, -100 = all killed); details: 10 µM unless noted

| Structure (SMILES) | growth |
| --- | --- |
| [O-]/[N+](=C\c1ccccc1)CC1(O)CCCCC1 | 108% |
| CC(=O)O[C@H]1[C@H](CC#CC#CC[C@@H]2C[C@]3(C)[C@H]4CC=C5[C@H]6[C@@H](C)[C@H](C)CC[C@]6(C(=O)NCCCCCCCCN)CC[C@@]5(C)[C@]4(C)CC[C@H]3C(C)(C)[C@H]2OC(C)=O)C[C@]2(C)[C@H]3CC=C4[C@H]5[C@@H](C)[C@H](C)CC[C@]5(C(=O)NCCCCCCCCN)CC[C@@]4(C)[C@]3(C)CC[C@H]2C1(C)C | 105% |
| N#Cc1c(N)c(C(=O)c2ccc3c(c2)OCCO3)n2c1CCCC2 | -8.49% (active) |
| Cc1c(O)c(=O)n(-c2ccccc2)n1C | 112% |
| COc1ccc2[nH]c(O)c(/C=c3/ccc4c(c3)N=C(c3ccc(C(F)(F)F)cc3)N=4)c2c1 | 99.9% |
| COc1ccc(/C=C/C(=O)c2ccc(NC(=O)CSc3nnc(-c4ccc(OC)cc4)n3-c3ccccc3)cc2)cc1 | 96.8% |
| N=C(N)c1ccc(-c2ccc(-c3cc(Cl)cc(Cl)c3)o2)nc1 | -58.9% (active) |
| CN(C)c1ccc(N2Cc3ccccc3OC3=C2C(=O)c2c(O)ccc(O)c2C3=O)cn1 | -76.9% (active) |
| COc1ccccc1/C=N\NC(=S)Nc1ccc(F)cc1 | 65% |
| FC(F)(F)C1=NNC(c2ccc3ccccc3c2)=NN1 | 107% |
| CCCC(CCC)NCC(O)c1cc(-c2ccc(C(F)(F)F)cc2)nc(C(F)(F)F)c1 (stereo not drawn) | -63.7% (active) |
| CCOC(=O)c1c(NC(=O)c2ccccc2)sc2c(O)c(CN(CC)CC)ccc12 | 38.1% |
| CCOC(C)(c1ccc(Cl)cc1)C1CCNCC1 (stereo not drawn) | 99.9% |
| O=S(=O)(NCC[C@@H]1C[C@H]1c1ccc2ccccc2c1)c1ccc(C(F)(F)F)cc1 | 88.5% |
| CC(CN1CCN(C)CC1)CN1c2ccccc2Sc2ccc(C(F)(F)F)cc21 (stereo not drawn) | 62.9% |
| NC(=S)N/N=C(/c1cccs1)C1CC1 | 96% |
| COc1cc(C2Nc3ccccc3S2)cc(CN2CCOCC2)c1O (stereo not drawn) | 66.7% |
| O=[N+]([O-])c1cccc([I+]c2ccccc2)c1 | 49.4% |
| C=CCn1c(SCC(=O)Nc2ccc(/C(C)=N\O)cc2)nnc1-c1cc(-c2ccccc2)nc2ccccc12 | 96.3% |
| C=CC[C@]1(O)CC[C@H]2[C@@H]3CCc4cc(O)ccc4[C@H]3CC[C@@]21C | 93.3% |

| Structure (SMILES) | growth |
| --- | --- |
| CC(=O)c1c(O)c(C)c(O)c2c1OC1=CC(=O)/C(=C(/C)N)C(=O)C12C (stereo not drawn) | 96.9% |
| COc1c(B(O)O)cccc1-c1nc2c(F)cc3n[nH]c(C)c3c2c2c1CCCC2 | 55.9% |
| CCCCNCC(O)c1cc(-c2ccc(C(F)(F)F)cc2)nc(-c2ccc(C(F)(F)F)cc2)c1 (stereo not drawn) | -41.6% (active) |
| Oc1[nH]c2ccc(Cl)cc2c1/C=c1/ccc2c(c1)N=C(c1ccc(F)cc1)N=2 | -3.95% (active) |
| COc1ccc(C(=O)c2c(N)nc3n2CCCC3)cc1OC | 99.9% |
| CCOC(=O)Nc1ccc2nc(-c3cscn3)[nH]c2c1 | 22% |
| CCOC(=O)C(Nc1ccccc1)C(=O)OCC | 93.2% |
| CN1CCN(Cc2ccc(NC(=O)c3cncc(C#Cc4ncc5ccccn45)c3)cc2C(F)(F)F)CC1 | -21.4% (active) |
| COS(=O)(=O)CCN(CCOS(C)(=O)=O)S(C)(=O)=O | 98.9% |
| O=C(c1ccccc1)N(CCCCl)C(=O)N(CCCCl)C(=O)c1ccccc1 | 91.8% |
| OC(c1cc2cc(Cl)ccc2c2cc(C(F)(F)F)ccc12)C1CCCCN1 (stereo not drawn) | -61.9% (active) |
| CC(C)CC(NC(=O)C(CCCN=C(N)N)NC(=O)OCc1ccccc1)C(=O)NC(CNC(=O)/C=C/c1ccccc1)C(C)C (stereo not drawn) | 107% |
| CCn1c(CN2CCN(Cc3ccccc3)CC2)nc2cc(NC(=O)c3cccs3)ccc21 | -72.8% (active) |
| COc1cc(C)cc2oc3oc(=O)c(-c4csc(-c5cc6ccccc6oc5=O)n4)cc3c(=O)c12 | 105% |
| OC(c1cc2c(Cl)cc(Cl)cc2c2cc(C(F)(F)F)ccc12)C1CCCCN1 (stereo not drawn) | -44% (active) |
| N#CC1=C(N)Oc2nc[nH]c(=O)c2C1c1cccs1 (stereo not drawn) | 112% |
| Cc1cc(C)cc(Nc2cc(C)nc3nc(C(F)(F)F)nn23)c1 | 45.5% |
| Cc1ccc(N2C3c4ccccc4N(S(=O)(=O)c4ccc(C)cc4)C2c2ccccc2N3S(=O)(=O)c2ccc(C)cc2)cc1 | 97.9% |
| CCOC(=O)c1ccc(NC(=O)NC2=NCCS2)cc1 | 8.27% (active) |

test system: MDA-MB-231 breast; test: as above; details: 10 µM unless noted

| Structure (SMILES) | growth |
| --- | --- |
| [O-]/[N+](=C\c1ccccc1)CC1(O)CCCCC1 | 101% |
| CC(=O)O[C@H]1[C@H](CC#CC#CC[C@@H]2C[C@]3(C)[C@H]4CC=C5[C@H]6[C@@H](C)[C@H](C)CC[C@]6(C(=O)NCCCCCCCCN)CC[C@@]5(C)[C@]4(C)CC[C@H]3C(C)(C)[C@H]2OC(C)=O)C[C@]2(C)[C@H]3CC=C4[C@H]5[C@@H](C)[C@H](C)CC[C@]5(C(=O)NCCCCCCCCN)CC[C@@]4(C)[C@]3(C)CC[C@H]2C1(C)C | 103% |
| N#Cc1c(N)c(C(=O)c2ccc3c(c2)OCCO3)n2c1CCCC2 | 52.3% |
| Cc1c(O)c(=O)n(-c2ccccc2)n1C | 99.1% |
| COc1ccc2[nH]c(O)c(/C=c3/ccc4c(c3)N=C(c3ccc(C(F)(F)F)cc3)N=4)c2c1 | 74.8% |
| COc1ccc(/C=C/C(=O)c2ccc(NC(=O)CSc3nnc(-c4ccc(OC)cc4)n3-c3ccccc3)cc2)cc1 | 90.9% |
| N=C(N)c1ccc(-c2ccc(-c3cc(Cl)cc(Cl)c3)o2)nc1 | -77.3% (active) |
| CN(C)c1ccc(N2Cc3ccccc3OC3=C2C(=O)c2c(O)ccc(O)c2C3=O)cn1 | -93.6% (active) |
| COc1ccccc1/C=N\NC(=S)Nc1ccc(F)cc1 | 59.8% |
| FC(F)(F)C1=NNC(c2ccc3ccccc3c2)=NN1 | 81.9% |
| CCCC(CCC)NCC(O)c1cc(-c2ccc(C(F)(F)F)cc2)nc(C(F)(F)F)c1 (stereo not drawn) | -66.9% (active) |
| CCOC(=O)c1c(NC(=O)c2ccccc2)sc2c(O)c(CN(CC)CC)ccc12 | 1.41% (active) |
| CCOC(C)(c1ccc(Cl)cc1)C1CCNCC1 (stereo not drawn) | 102% |
| O=S(=O)(NCC[C@@H]1C[C@H]1c1ccc2ccccc2c1)c1ccc(C(F)(F)F)cc1 | 94.6% |
| CC(CN1CCN(C)CC1)CN1c2ccccc2Sc2ccc(C(F)(F)F)cc21 (stereo not drawn) | 27.6% |
| NC(=S)N/N=C(/c1cccs1)C1CC1 | 91.4% |
| COc1cc(C2Nc3ccccc3S2)cc(CN2CCOCC2)c1O (stereo not drawn) | 63.6% |
| O=[N+]([O-])c1cccc([I+]c2ccccc2)c1 | 83.2% |
| C=CCn1c(SCC(=O)Nc2ccc(/C(C)=N\O)cc2)nnc1-c1cc(-c2ccccc2)nc2ccccc12 | 58.3% |
| C=CC[C@]1(O)CC[C@H]2[C@@H]3CCc4cc(O)ccc4[C@H]3CC[C@@]21C | 99.6% |

| Structure (SMILES) | growth |
| --- | --- |
| CC(=O)c1c(O)c(C)c(O)c2c1OC1=CC(=O)/C(=C(/C)N)C(=O)C12C (stereo not drawn) | 90.8% |
| COc1c(B(O)O)cccc1-c1nc2c(F)cc3n[nH]c(C)c3c2c2c1CCCC2 | 25.5% |
| CCCCNCC(O)c1cc(-c2ccc(C(F)(F)F)cc2)nc(-c2ccc(C(F)(F)F)cc2)c1 (stereo not drawn) | -71.9% (active) |
| Oc1[nH]c2ccc(Cl)cc2c1/C=c1/ccc2c(c1)N=C(c1ccc(F)cc1)N=2 | 63.1% |
| COc1ccc(C(=O)c2c(N)nc3n2CCCC3)cc1OC | 115% |
| CCOC(=O)Nc1ccc2nc(-c3cscn3)[nH]c2c1 | 59.9% |
| CCOC(=O)C(Nc1ccccc1)C(=O)OCC | 105% |
| CN1CCN(Cc2ccc(NC(=O)c3cncc(C#Cc4ncc5ccccn45)c3)cc2C(F)(F)F)CC1 | 15.4% |
| COS(=O)(=O)CCN(CCOS(C)(=O)=O)S(C)(=O)=O | 109% |
| O=C(c1ccccc1)N(CCCCl)C(=O)N(CCCCl)C(=O)c1ccccc1 | 85.7% |
| OC(c1cc2cc(Cl)ccc2c2cc(C(F)(F)F)ccc12)C1CCCCN1 (stereo not drawn) | -68% (active) |
| CC(C)CC(NC(=O)C(CCCN=C(N)N)NC(=O)OCc1ccccc1)C(=O)NC(CNC(=O)/C=C/c1ccccc1)C(C)C (stereo not drawn) | 109% |
| CCn1c(CN2CCN(Cc3ccccc3)CC2)nc2cc(NC(=O)c3cccs3)ccc21 | -90.6% (active) |
| COc1cc(C)cc2oc3oc(=O)c(-c4csc(-c5cc6ccccc6oc5=O)n4)cc3c(=O)c12 | 99.5% |
| OC(c1cc2c(Cl)cc(Cl)cc2c2cc(C(F)(F)F)ccc12)C1CCCCN1 (stereo not drawn) | -73% (active) |
| N#CC1=C(N)Oc2nc[nH]c(=O)c2C1c1cccs1 (stereo not drawn) | 106% |
| Cc1cc(C)cc(Nc2cc(C)nc3nc(C(F)(F)F)nn23)c1 | 50.1% |
| Cc1ccc(N2C3c4ccccc4N(S(=O)(=O)c4ccc(C)cc4)C2c2ccccc2N3S(=O)(=O)c2ccc(C)cc2)cc1 | 94.3% |
| CCOC(=O)c1ccc(NC(=O)NC2=NCCS2)cc1 | 51.8% |
